Test results taken from PubChem BioAssay AID1053173 (Broad Institute, 2014).
Among all 1,500 compounds or so, about 390 (26%) were called active. No rule for the calls is given here. These entries were drawn from the full list. Entries with a potency or affinity are not part of this list.

Each compound was assayed against Histone-lysine N-methyltransferase NSD2 (Homo sapiens) (UniProt O96028) (assay: blockers of NSD2 H4 peptide methylation – biochemical, AlphaScreen, cherry-picked samples, dose response (AID 1053173)). Conditions: 120 min; series mostly up to 10 µM.
Chain of Histone-lysine N-methyltransferase NSD2 (Homo sapiens) (O96028 whole entry, looked up): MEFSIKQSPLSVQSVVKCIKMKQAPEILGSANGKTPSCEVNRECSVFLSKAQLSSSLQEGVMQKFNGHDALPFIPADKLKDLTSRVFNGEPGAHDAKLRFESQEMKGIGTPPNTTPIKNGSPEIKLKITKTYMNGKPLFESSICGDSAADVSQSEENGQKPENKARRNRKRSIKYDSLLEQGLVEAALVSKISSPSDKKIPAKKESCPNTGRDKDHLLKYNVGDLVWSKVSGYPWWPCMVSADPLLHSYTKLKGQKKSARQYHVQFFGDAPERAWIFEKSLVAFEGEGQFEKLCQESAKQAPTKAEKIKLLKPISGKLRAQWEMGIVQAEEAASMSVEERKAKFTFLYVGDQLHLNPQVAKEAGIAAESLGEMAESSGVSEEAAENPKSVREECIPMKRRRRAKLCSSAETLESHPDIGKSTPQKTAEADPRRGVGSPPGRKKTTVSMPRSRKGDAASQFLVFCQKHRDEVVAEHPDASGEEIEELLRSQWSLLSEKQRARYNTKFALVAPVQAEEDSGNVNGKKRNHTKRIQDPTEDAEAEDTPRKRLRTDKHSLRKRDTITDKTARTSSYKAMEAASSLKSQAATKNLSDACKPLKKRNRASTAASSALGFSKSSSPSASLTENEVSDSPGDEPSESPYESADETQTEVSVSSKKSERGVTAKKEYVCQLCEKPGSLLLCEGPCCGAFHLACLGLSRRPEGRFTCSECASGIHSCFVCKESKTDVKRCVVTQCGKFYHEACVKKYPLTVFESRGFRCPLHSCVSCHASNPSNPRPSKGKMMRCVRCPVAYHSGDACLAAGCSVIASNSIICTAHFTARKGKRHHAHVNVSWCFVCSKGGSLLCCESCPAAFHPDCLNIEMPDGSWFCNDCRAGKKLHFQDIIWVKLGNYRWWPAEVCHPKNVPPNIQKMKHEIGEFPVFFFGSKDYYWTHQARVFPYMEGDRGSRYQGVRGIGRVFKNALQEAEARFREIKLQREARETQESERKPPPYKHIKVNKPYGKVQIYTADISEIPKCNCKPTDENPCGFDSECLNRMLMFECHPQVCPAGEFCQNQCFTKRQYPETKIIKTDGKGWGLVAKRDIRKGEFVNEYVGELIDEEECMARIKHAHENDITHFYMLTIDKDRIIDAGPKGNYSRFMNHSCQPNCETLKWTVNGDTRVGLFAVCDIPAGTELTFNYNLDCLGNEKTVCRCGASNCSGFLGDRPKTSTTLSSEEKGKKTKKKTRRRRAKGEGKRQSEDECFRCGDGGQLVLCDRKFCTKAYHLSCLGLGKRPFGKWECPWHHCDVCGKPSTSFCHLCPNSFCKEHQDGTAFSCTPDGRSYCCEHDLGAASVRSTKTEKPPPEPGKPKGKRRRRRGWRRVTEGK

outcome, inactive:
CCOc1cc(/C=C/C(=O)OCC(=O)NCCN2C(=O)CSC2=O)ccc1OCC(C)C, Cc1cccc(-n2c3nc(=O)[nH]c(=O)c-3cc3cc([N+](=O)[O-])ccc32)c1, Cc1c(N=NC2=C(O)CC(C)(C)CC2=O)c(=O)n(-c2ccccc2)n1C, Cc1c(NC(=O)CN2C(=O)C(=O)c3ccccc32)c(=O)n(-c2ccccc2)n1C, C/C(=C\C(=O)c1cccnc1)Nc1ccc(O)cc1, COc1ccc(CCNC(=O)CN2C(=O)C(=O)N(C3CCCC3)C2=O)cc1OC, CN(C)Cc1csc(NC(=O)Nc2cccc(Cl)c2)n1, Cn1c(N2CCCC2)nc2c1c(=O)n(Cc1ccc(Cl)cc1)c(=O)n2C, COCCN(C(=O)CCC(=O)Nc1cc(C)on1)C(C(=O)NC(C)(C)C)c1ccccc1Cl (stereo not drawn), COc1ccc(Cc2ccccc2C(=O)O)cc1, COc1ccc(C(C[N+](=O)[O-])c2c(C)[nH]n(-c3ccccc3)c2=O)cc1 (stereo not drawn), O=C(NNS(=O)(=O)c1ccc(F)cc1F)c1csc(-c2cccnc2)n1, O=C(CCc1ccccc1)NCCCN1CCOCC1, Cc1nn2c3ccccc3n(CCN3CCCCC3)c2nc1=O, O=C(COc1ccccc1O)NCCN1CCOCC1, O=C(NCCN1CCCCC1)/C(=C/c1ccco1)NC(=O)c1ccccc1, O=C(NCCCN1CCCC1=O)Nc1ccc(Cl)cc1Cl, O=C(O)Cc1sc(NC2CCCCC2)nc1-c1ccc(Cl)cc1, Cn1c(=O)c2c(nc(CN3CCC(C(N)=O)CC3)n2Cc2ccccc2Cl)n(C)c1=O, Cc1ccc(-n2c(C)c(C)c3c(N)ncnc32)cc1, CC(=O)c1ccc(-n2c(-c3cc(-c4ccco4)[nH]n3)n[nH]c2=S)cc1, Cc1cc(=O)[nH]c(COc2ccccc2)n1, COC(=O)COc1ccc(S(=O)(=O)NCC2CCCO2)cc1Cl (stereo not drawn), Cc1ccc(Nc2nc(-c3ccc(O)c(O)c3)cs2)nc1, CCOC(=O)c1sc(NC(=O)COc2ccc3c(c2)OCO3)nc1C, COc1ccccc1OCCOc1ccc(/C=C2\C(=N)N3N=C(S(C)(=O)=O)SC3=NC2=O)cc1, O=C(C=Cc1ccccc1)c1cc(Br)ccc1O, Cc1sc2ncnc(SCC(=O)Nc3ccc(CN4CCCC4)cc3)c2c1C, Nc1nc(O)c(Sc2ccccc2[N+](=O)[O-])c(=O)[nH]1, Cc1c(-c2ccc(/C=N/NC(=O)C(=O)Nc3ccccc3F)o2)cccc1[N+](=O)[O-], Nn1cnnc1N/N=C/c1ccc(Cl)c([N+](=O)[O-])c1, CC1CCC2C(C1)c1sc(=O)[nH]c1SC2(C)C (stereo not drawn), COc1ccc(-n2ncc3c(NCCCn4ccnc4)ncnc32)cc1, N#Cc1ccccc1OCC(=O)OCC(=O)N1CCN(C(=O)c2ccco2)CC1, CCCC(=O)Nc1cc(C)cn(Cc2c(F)cccc2Cl)c1=O, COc1ccc(-n2nnnc2SCC(=O)c2ccc3c(c2)OCCO3)cc1, COc1ccc(OCC(=O)NNc2c3ccccc3nc3ccccc23)cc1, CCOC(=O)N1CCN(C(=S)NCCOC)CC1, O=C(CC1(O)C(=O)Nc2cc(Cl)cc(Cl)c21)c1ccncc1 (stereo not drawn), O=C(c1ccc(S(=O)(=O)N2CCOCC2)cc1)N(c1cccc(Cl)c1)C1C=CS(=O)(=O)C1 (stereo not drawn), Cc1ccc(C(=O)C2CCN(S(=O)(=O)c3ccc(C(=O)O)cc3)CC2)cc1, O=C(NCc1ccc(Cl)cc1)c1ccc(S(=O)(=O)N2CCCCC2)cc1, CC(C)c1ccc(S(=O)(=O)N2CCN(CC(=O)Nc3ccc(Cl)cc3F)CC2)cc1, Cc1cccc(NC(=S)N2CCN(c3ccccc3F)CC2)c1C, CC1CCCN(S(=O)(=O)c2ccc(NC(=O)CN3CCN(C)CC3)cc2)C1 (stereo not drawn), NS(=O)(=O)c1ccc(S(=O)(=O)N2CCN(C3CCCC3)CC2)cc1, CCc1cc(OCCN2C(=O)NC(C)(C)C2=O)ccc1Cl, S=C1NCN(Cc2ccco2)CN1CCc1ccccc1, Cc1ncc(CO)c2c1Oc1nc(-c3ccccc3)nc(SCC(=O)N3CCOCC3)c1C2, CCOC(=O)C(CCCP(=O)(c1ccccc1)c1ccccc1)(NC(C)=O)C(=O)OCC, O=C(Cn1cc(C(F)(F)F)ccc1=O)Nc1ccc2c(c1)OCCO2, Cc1ccc(Nc2nnc(SCC(=O)Nc3ccc(S(=O)(=O)N4CCOCC4)cc3)s2)cc1, CCN(CC)c1ccc(NC(=O)COC(=O)c2ccc3ccccc3n2)cc1, COC(=O)C(C)(C)NC(=O)c1cccs1, COc1ccc(OC)c(-c2csc(-c3cccs3)n2)c1, COc1ccc(NC(=O)CN2CCN(S(=O)(=O)N3CCCCCC3)CC2)cc1, CCOC(=O)c1ccc(S(=O)(=O)N2CCN(c3ccccn3)CC2)cc1, O=C(Nc1ccccc1)OCCCCOC(=O)Nc1ccccc1, CCc1nc2ccc(C)cc2c(C(=O)NC2CCCCC2C)c1C (stereo not drawn), O=C(O)c1ccccc1NS(=O)(=O)c1ccc2ccccc2c1, CCOc1ccccc1Nc1nnc(SCc2ccc(C(=O)OC)o2)s1, COCCNC(=O)c1ccc(CN2CCc3ccccc3C2)cc1, Cc1ccc(C(=O)Cn2cc([N+](=O)[O-])nc2C)cc1, CC(C)(C)C1CCC2(CC1)C(Nc1cccc(C(F)(F)F)c1)=NC(=S)N2CC#N (stereo not drawn), COc1ccc(CCC(=O)NCCOc2ccccc2Cl)cc1, CSc1nsc(SCC(=O)Nc2cccc(NC(C)=O)c2)n1, Cc1cccnc1NC(=O)c1ccc(S(=O)(=O)N2CC(C)OC(C)C2)cc1 (stereo not drawn), O=C1CCCC(O)=C1N=Nc1cccc(C(=O)O)c1, O=C(NNC(=O)c1cccs1)c1ccc(Cl)c([N+](=O)[O-])c1, O=C(CC(=O)NCCc1ccccc1)NCCc1ccccc1, CC(C)CC(=O)N1CCC(O)(CS(=O)(=O)Cc2ccccc2Cl)CC1, O=C(CNC(=O)c1ccco1)NCC(=O)OCc1ccccc1Cl, COc1ccccc1C(=O)NNC(=O)Cc1ccccc1
